Assay results as given in PubChem BioAssay AID1159580 (chemical genetic matrix, 2015).
Several values for one entry are separate records, joined by “and”; a condition that tells them apart may be missing. Equal entries are not always repeated. Screen size: about 5,500 compounds; about 2,000 (36%) were called active. Roughly 18% stayed inconclusive and do not appear here. Rule as the data show it: active = normalized growth mostly below about 0.91 (no sharp cut-off); inconclusive = no clear call, values can overlap the other calls; inactive = mostly above about 0.92. Some of the results follow.

Test: chemical genetic growth profiling, strain panel (AID 1159580);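 also: tested at 20 µM; growth read once vehicle control cultures reached saturation at 30 °C; 1 = growth at the plate median or of vehicle wells; lower values mean less growth of the strain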
Details: growth OD
[1] = S. cerevisiae deletion strains, locus YAL013W, strain DEP1, hits give low values
[2] = S. cerevisiae deletion strains, locus YMR263W, strain SAP30, hits give low values
[3] = S. cerevisiae deletion strains, locus YNL128W, strain TEP1, hits give low values
[4] = S. cerevisiae deletion strains, locus YBR229C, strain ROT2, hits give low values
[5] = S. cerevisiae deletion strains, locus YDL101C, strain DUN1, hits give low values
[6] = S. cerevisiae deletion strains, locus YDR150W, strain NUM1, hits give low values
[7] = S. cerevisiae deletion strains, locus YEL061C, strain CIN8, hits give low values
[8] = S. cerevisiae deletion strains, locus YGR078C, strain PAC10, hits give low values
[9] = S. cerevisiae deletion strains, locus YHR030C, strain SLT2, hits give low values
[10] = S. cerevisiae deletion strains, locus YHR087W, strain rtc3, hits give low values
[11] = S. cerevisiae deletion strains, locus YJR043C, strain POL32, hits give low values
[12] = S. cerevisiae deletion strains, locus YJR075W, strain HOC1, hits give low values
[13] = S. cerevisiae deletion strains, locus YKL190W, strain CNB1, hits give low values
[14] = S. cerevisiae deletion strains, locus YLR039C, strain RIC1, hits give low values
[15] = S. cerevisiae deletion strains, locus YLR058C, strain SHM2 (second series), hits give low values
[16] = S. cerevisiae deletion strains, locus YLR085C, strain ARP6, hits give low values
[17] = S. cerevisiae deletion strains, locus YLR262C, strain YPT6, hits give low values
[18] = S. cerevisiae deletion strains, locus YML094W, strain GIM5, hits give low values
[19] = S. cerevisiae deletion strains, locus YMR219W, strain ESC1, hits give low values
[20] = S. cerevisiae deletion strains, locus YNL153C, strain GIM3, hits give low values
[21] = S. cerevisiae deletion strains, locus YNL298W, strain CLA4 (second series), hits give low values
[22] = S. cerevisiae deletion strains, locus YNL322C, strain KRE1, hits give low values
[23] = S. cerevisiae deletion strains, locus YNR030W, strain Alg12, hits give low values
[24] = S. cerevisiae deletion strains, locus YPL055C, strain LGE1, hits give low values
[25] = S. cerevisiae deletion strains, locus YPL241C, strain CIN2, hits give low values
[26] = S. cerevisiae deletion strains, locus YPR135W, strain CTF4, hits give low values
[27] = S. cerevisiae strains, strain wild type, hits give low values
[28] = S. cerevisiae deletion strains, locus YCL061C, strain MRC1, hits give low values
[29] = S. cerevisiae deletion strains, locus YDL134C, strain PPH21, hits give low values

Measured: normalized growth

CC1=C(C)C(=O)C(CCCCC#CCCCC#CCO)=C(C)C1=O
inactive: [1] 0.995 | S. cerevisiae deletion strains, locus YAL040C, strain CLN3, hits give low values 0.993 | S. cerevisiae deletion strains, locus YCL061C, strain MRC1 (second series), hits give low values 1 | S. cerevisiae deletion strains, locus YDR363W, strain ESC2, hits give low values 0.988 | S. cerevisiae deletion strains, locus YER002W, strain NOP16, hits give low values 0.996 | [2] 1 | [3] 0.998 | S. cerevisiae deletion strains, locus YNL175C, strain NOP13, hits give low values 1 | S. cerevisiae deletion strains, locus YNL197C, strain WHI3, hits give low values 0.997 | S. cerevisiae deletion strains, locus YNL224C, strain SQS1, hits give low values 0.984 | S. cerevisiae deletion strains, locus YOR083W, strain WHI5 (second series), hits give low values 0.975

COc1c([N+](=O)[O-])cc(C(F)(F)F)cc1[N+](=O)[O-]
active: [14] 0.486 | [17] 0.453
inactive: [1] 0.978 | [4] 1.01 | [5] 0.982 | [6] 0.964 | [7] 1.01 | [8] 0.975 | [9] 0.732 | [10] 1.04 | [11] 0.966 | [12] 1.03 | [13] 0.998 | [15] 1.02 | [16] 0.823 | [18] 0.903 | [19] 1 | [2] 0.971 | [3] 0.976 | [20] 0.985 | [21] 0.946 | [22] 0.971 | [23] 0.975 | [24] 0.989 | [25] 0.95 | [26] 0.902 | [27] 0.979

COc1ccc(Oc2ccc(C(F)(F)F)cc2[N+](=O)[O-])cc1
inactive: [1] 0.986 | [4] 0.96 | [28] 0.931 | [5] 0.924 | [29] 1.03 | [6] 0.886 | [7] 1.03 | [8] 0.951 | [9] 0.927 | [10] 0.993 | S. cerevisiae deletion strains, locus YJL187C, strain SWE1, hits give low values 0.965 | [11] 0.946 | [12] 0.925 | [14] 0.901 | [15] 1.02 | [16] 0.896 | [17] 0.926 | [18] 1.06 | [19] 0.996 | [2] 0.917 | S. cerevisiae deletion strains, locus YMR307W, strain GAS1, hits give low values 0.911 | [20] 0.947 | [21] 0.987 | [22] 1.01 | [23] 0.924 | [24] 0.898 | [25] 0.952 | [27] 0.978
active: [26] 0.624

Cc1cc(Oc2c([N+](=O)[O-])cc(C(F)(F)F)cc2[N+](=O)[O-])c2c(Cl)ccc(C)c2n1
active: [1] 0.667 | [4] 0.883 | [29] 0.887 | [7] 0.788 | S. cerevisiae deletion strains, locus YGR052W, strain FMP48, hits give low values 0.173 | [8] 0.913 | [9] 0.271 and 0.16 | S. cerevisiae deletion strains, locus YHR079C, strain IRE1, hits give low values 0.231 | S. cerevisiae deletion strains, locus YHR082C, strain KSP1, hits give low values 0.27 | [10] 0.834 | S. cerevisiae deletion strains, locus YJL095W, strain BCK1, hits give low values 0.363 | [11] 0.905 | S. cerevisiae deletion strains, locus YJR066W, strain TOR1, hits give low values 0.29 | [12] 0.89 | S. cerevisiae deletion strains, locus YKL171W, strain NNK1, hits give low values 0.534 | [13] 0.458 | S. cerevisiae deletion strains, locus YKL203C, strain TOR2, hits give low values 0.459 | [14] 0.498 | [16] 0.372 | [17] 0.547 | [18] 0.805 | [19] 0.905 | S. cerevisiae deletion strains, locus YNL183C, strain NPR1, hits give low values 0.143 | S. cerevisiae deletion strains, locus YNL207W, strain RIO2, hits give low values 0.546 | [21] 0.668 | [23] 0.623 | S. cerevisiae deletion strains, locus YOR119C, strain RIO1, hits give low values 0.479 | S. cerevisiae deletion strains, locus YOR231W, strain MKK1, hits give low values 0.418 | [24] 0.44 | [25] 0.762 | S. cerevisiae deletion strains, locus YPL256C, strain CLN2, hits give low values 0.348 | [26] 0.451
inactive: [28] 0.948 | [5] 0.987 | [6] 0.851 | [15] 0.951 | S. cerevisiae deletion strains, locus YLR113W, strain HOG1, hits give low values 0.655 | [3] 0.957 | [20] 0.976 | [22] 0.948
